Outcome and AC50 data for 18 compounds are collected here from PubChem BioAssay (EPA / NIEHS).

Active and inactive are the calls of the source. How the source made its calls: active means hit-call score of the fitted dose curve at least 0.9, where 1 is the maximum; inactive means score below 0.9.

A word on the AC50: it is the concentration giving half of the maximal activity seen.

The experiment in a line: ATG_AP_1_CIS: Attagene CIS-FACTORIAL HepG2 Assay for human Activator Protein 1 (AP-1) (AID 2282931). The following applies: HepG2 Attagene cis-factorial AP-1 reporter mRNA; actives raise or lower the signal. In a few lines: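 Reporter transcripts were measured 24 h after dosing by RT-PCR and capillary electrophoresis of fluorescent fragments. Cells: HepG2 carrying transfected cis-regulated reporter constructs reading endogenous factor activity. Gain or loss fitted against DMSO.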
Consider `CCc1c(Br)c(Br)c(Br)c(Br)c1Br`, for which the outcome was inactive.

Regarding `CCc1ccc(C(c2ccc(CC)cc2)C(Cl)Cl)cc1`, the AC50 was 66.5 µM (active).

In the case of `CO[Si](OC)(c1ccccc1)c1ccccc1`, the result was inactive.

Take `CCCCCCOC(=O)c1ccccc1O`: the compound was called inactive.

Take `O=C(O)C(F)(F)C(F)(F)C(F)(F)C(F)(F)C(F)(F)C(F)(F)C(F)(F)C(F)(F)C(F)(F)C(F)(F)C(F)(F)C(F)(F)F`: the compound was classed as inactive.

`Cc1ccc(S(=O)(=O)OCC(F)(F)C(F)(F)C(F)(F)C(F)(F)C(F)(F)C(F)F)cc1`: the compound was classed as inactive.

As to `CCCCCCOC(=O)c1ccccc1`, the call was inactive.

`CCN(Cc1cccc(S(=O)(=O)O)c1)c1ccc(C(=C2C=CC(=[N+](CC)Cc3cccc(S(=O)(=O)O)c3)C=C2)c2ccc(O)cc2S(=O)(=O)[O-])cc1`: the result was inactive.

In the case of `CNC(=S)NC`, the result was inactive.

Take `CCCCC(CC)COP(=O)(O)OCC(CC)CCCC` (stereo not drawn): the concentration at half-maximal activity (AC50) is 60.6 µM (active).

As for `C=CC/C=C/C/C=C/C/C=C/C`, the outcome was inactive.

`O=C(O)C(F)(F)C(F)(F)C(F)(F)C(F)(F)C(F)(F)C(F)(F)C(F)(F)C(F)(F)C(F)(F)C(F)(F)C(F)(F)C(F)(F)C(F)(F)F`: the AC50 is 42.8 µM (active).

As to `C=CC(=O)OCC(F)(F)C(F)(F)C(F)(F)C(F)(F)C(F)(F)C(F)(F)C(F)(F)F`, the compound was classed as inactive.

For `N=C(N)C(F)(F)C(F)(F)C(F)(F)C(F)(F)C(F)(F)C(F)(F)C(F)(F)F`, the AC50 is 150 µM (active).

As to `O=C(C=Cc1ccccc1)OCC=Cc1ccccc1`, the outcome was inactive.

On to `Nc1ccc(Oc2cccc(Oc3ccc(N)cc3)c2)cc1`, for which the call was inactive.

As for `FC1CC(F)(F)C(F)(F)C1(F)F` (stereo not drawn), the compound was called inactive.

For `CCCCCCCOC(=O)c1ccccc1C(=O)OCCCCCCC`, the compound was called inactive.
